# Screening results: PubChem, National Center for Advancing Translational Sciences (NCATS)
# TDP1 block: blocks human tyrosyl-DNA phosphodiesterase 1 | Q9NUW8 | Potency, µM (highest dose often 130 µM), for inactives: at the highest dose activity change, negative = inhibition, actives largely listed as inhibitors | 350,000 tested, 0.28% active | recombinant TDP1, AlphaScreen DNA substrate cleavage; further: nearly all actives have a fitted effect of over 40% in size
# Target sequence (Q9NUW8 whole entry, looked up): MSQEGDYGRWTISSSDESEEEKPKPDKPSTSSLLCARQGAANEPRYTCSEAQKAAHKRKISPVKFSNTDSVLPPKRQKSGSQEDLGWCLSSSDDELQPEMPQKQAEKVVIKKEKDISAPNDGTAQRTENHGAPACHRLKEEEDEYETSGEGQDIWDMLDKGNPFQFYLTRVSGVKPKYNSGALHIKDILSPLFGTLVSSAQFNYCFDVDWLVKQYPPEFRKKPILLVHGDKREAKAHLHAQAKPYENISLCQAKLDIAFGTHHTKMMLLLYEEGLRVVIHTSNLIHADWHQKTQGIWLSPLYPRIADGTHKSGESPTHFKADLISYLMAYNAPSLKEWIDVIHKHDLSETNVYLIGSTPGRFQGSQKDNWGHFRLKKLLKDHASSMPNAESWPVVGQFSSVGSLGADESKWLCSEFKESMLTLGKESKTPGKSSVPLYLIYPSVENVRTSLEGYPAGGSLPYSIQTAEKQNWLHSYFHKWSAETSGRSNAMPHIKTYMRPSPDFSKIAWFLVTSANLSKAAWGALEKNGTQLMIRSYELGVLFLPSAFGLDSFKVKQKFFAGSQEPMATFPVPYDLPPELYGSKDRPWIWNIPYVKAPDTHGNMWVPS
#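 Tdp1 1 nM final; 15 min RT w/ cpd; substrate 15 nM, 5 min; beads 10 ug/ml, 10 min; AlphaScreen read. Neg ctrl: no enzyme.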
# KAT2A inh: GCN5L2 (KAT2A) acetyltransferase inhibition | Q92830 | GCN5L2 HAT assay, ThioGlo1 CoA-SH fluorescence | Potency, µM (doses to about 58.9 µM), for the others: at the top dose activity change, negative = inhibition, actives largely listed as inhibitors | 390,000 tested, 0.21% active | AID 504327
#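 Free CoA generated was detected with ThioGlo1 (50uM) fluorescence at Ex340nm/Em540nm, read immediately and after 20 min at room temperature. Enzyme, 20 nM in HEPES pH 7.5 buffer, saw compounds 15 min before adding 75uM H3(1-25) peptide and 70uM acetyl-CoA.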
# APEX1 inh: APE1 (human) endonuclease inhibition | recombinant APE1, TAMRA/BHQ-2 abasic DNA cleavage fluorescence | Potency, µM (doses to about 65.8 µM), for the others: top-dose activity change, negative = inhibition, most hits filed as inhibitors | 350,000 tested, 0.35% active | AID 2517;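 further: plate controls were vehicle for no effect and reference inhibitor for full effect; nearly all actives have a fitted effect of over 55% in size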
#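 0.75 nM APE1 + cpd, 15 min RT; start w/ 50 nM TAMRA/BHQ-2 THF-abasic dsDNA; kinetic fluor 525/598 nm ×3 reads @60 s; Δ(read3−read1); normalized to DMSO and NSC13755 control wells.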
# Lamin A splicing: changes lamin A minigene splicing in HeLa cells; HeLa LMNA splicing GFP/RFP minigene ratio, 48 h; 200,000 tested, 0.01% active; Potency, µM (top dose mostly 46.1 µM), without a hit: at the highest dose ratio change, negative = inhibition, actives largely listed as inhibitors; active means well fitted inhibition curve with a large enough effect in the signal ratio, with a control signal flat, not every such curve was filed as active; inconclusive means small, poorly fitted or top-dose-only effect, or effect the other way, or a change in a side signal; the % refers to the signal ratio
#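 Read-out is the ratio of GFP to DsRed2 object intensity, acquired by 488 nm laser-scanning cytometry on HeLa lamin A-EGFP minigene reporter cells. Compound incubation 48 hrs at 37 °C in Opti-MEM with 2% FBS; DMSO 0.5% final.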
# RECQ1 inh-1: inhibitors of human RECQ1 DNA helicase | P46063 | RECQ1 DNA unwinding, red fluorescence kinetic read | Potency, µM (highest dose often 57.3 µM), without a hit: at the top dose activity, negative = inhibition, usual class: inhibitors | 240,000 tested, 0.54% active | AID 2549;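 further: plate controls were vehicle for no effect and no enzyme for full effect; nearly all actives have a fitted effect of over 30% in size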
#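 50 nM RECQ1T1 preincubated 15 min with compound in Tris pH 8.0 buffer with MgCl2, DTT, Tween-20 and 2.5 ug/ml poly(dI-dC); started with 200 nM TAMRA/BHQ-2 forked duplex and 2 mM ATP. Unwinding read as fluorescence (525/598 nm), two reads 2 h apart.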
# BLM inh: Bloom syndrome helicase (human) inhibition. P54132. recombinant BLM DNA unwinding, fluorescence dequenching. Potency, µM (top dose mostly 56.1 µM), for the others: at the top dose activity change, negative = inhibition, actives largely listed as inhibitors. 350,000 tested, 0.2% active;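 further: plate controls were vehicle for no effect and no enzyme for full effect; nearly all actives have a fitted effect of over 35% in size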
# RECQ1 conf: confirmation of human RECQ1 helicase inhibitors | shares compounds with RECQ1 inh-1 | RECQ1 helicase DNA unwinding, fluorescence | Potency, µM (highest dose often 229 µM), inactives show at the top dose activity change, negative = inhibition, most hits filed as inhibitors | 610 tested, 28% active; further: nearly all actives have a fitted effect of over 45% in size
# RECQ1 ADP FP: ADP displacement flagged in RECQ1 inhibitor counter-screen; shares compounds with RECQ1 inh-1; ADP fluorescence polarization displacement counterscreen; Potency, µM (doses to about 228 µM), for inactives: at the highest dose activity change, negative = inhibition, most hits filed as inhibitors; 530 tested, 27% active; further: nearly all actives have a fitted effect of over 45% in size
# RECQ1 inh-2: confirmation of human RECQ1 helicase inhibitors; recombinant RECQ1 DNA unwinding, red fluorescence; Potency, µM (doses to about 119 µM), for inactives: top-dose activity, negative = inhibition, most hits filed as inhibitors; shares compounds with RECQ1 inh-1; AID 504841; 1,100 tested, 15% active; further: nearly all actives have a fitted effect of over 50% in size
# * = called active by the depositor; i = inactive; ? = inconclusive; . = no result shown; + = active, no number; [ ] = dose if it differs, or a comment. An excerpt weighted towards active compounds, which were near 0.9% of everything screened. Unless noted, the call rests on the fitted dose curve; in most records, active means well fitted curve in the direction sought with a large enough effect; inconclusive means small, poorly fitted or top-dose-only effect, or another doubt; inactive means no such curve, though single readings can be large; an effect the other way counts as inactive or inconclusive. Unless noted, on the % scale 0 is the no-effect control and ±100 the full control effect; potency means the concentration at half of the fitted maximal effect.
SMILES,TDP1 block,KAT2A inh,APEX1 inh,Lamin A splicing,RECQ1 inh-1,BLM inh,RECQ1 conf,RECQ1 inh-2,others
Cc1ccc2sc(C)[n+](CCCS(=O)(=O)[O-])c2c1,-10%,-2%,-3%,3%[46 µM],3.5µM*,-4%,9%[114 µM],.,RECQ1 ADP FP=8%[91.9 µM]
Cc1cc(C)c(S(=O)(=O)NCc2ccc3c(c2)cc(C)n3C)c(C)c1,11%,-28%,-3%,-12%,?,-15%,.,56µM*,
O=C(Nc1cccc(N2C(=O)C3CCCCC3C2=O)c1)c1ccccc1 (configuration not stated),0%,-11%,26%,.,.,-2%,.,.,
COc1ccccc1-n1c(SCC(=O)Nc2ccccc2C)nc(O)cc1=O,-7%,-1%,2%,?,10µM*,-16%,11%[114 µM],-7%,RECQ1 ADP FP=12%[91.9 µM]
O=C1c2c(O)cccc2C(C2OC(CO)[C@@H](O)[C@H](O)[C@H]2O)c2cc(CO)cc(O)c21 (some centres not stated),2%,-21%,20%,.,.,.,.,.,
CC1(C)c2ccccc2N2CCC(=O)NC21/C=C/c1ccco1 (configuration not stated),0%,-5%,-3%,10%,?,-7%,.,-4%,
COC/C=C/c1cc(F)c(S(=O)(=O)N2CCN(S(=O)(=O)c3ccc4c(c3)OCCO4)CC2)cc1F,0%,.,.,.,.,.,.,.,
CN(C)c1cccc(S(=O)(=O)N2CCCN(S(=O)(=O)c3ccc4c(c3)OCCO4)CC2)c1,3%,.,.,.,.,.,.,.,
CN(CCCC1CCCC1)C(=O)c1cc(COc2ccc(F)c(F)c2)on1,.,-14%,33%,.,.,-14%,.,.,
O=C(CN1CCN(c2ccc(O)cc2)CC1)NC(=O)NCc1ccco1,-5%,-7%,?,-24%,22µM*,-6%,.,-18%,
Clc1ccc(Cn2cc3c(n2)-c2cc4ccccc4n2C3)cc1,-3%,.,.,.,.,.,.,.,
Cc1ccc(-n2c(Cc3cccn3C)nnc2SCC(=O)N2CCc3ccccc32)cc1,10%,26%,9%,?,0.22µM*,-17%,17%[114 µM],-9%,RECQ1 ADP FP=14%[91.9 µM]
CC(C)(C)n1ncc2c(=O)n(Cc3c(Cl)cccc3Cl)cnc21,.,.,-1%,.,.,.,.,.,
CC(=O)c1ccc(O[C@@H]2O[C@H](CO)[C@@H](O)[C@H](O)[C@H]2O)cc1,1%,-2%,25%,.,.,.,.,.,
C/C(=N\N=C(c1ccccc1)c1ccccc1)c1cccs1,4%,13%,-1%,8%,18µM*,-9%,-4%[114 µM],.,RECQ1 ADP FP=-9%[91.9 µM]
CC(=O)c1ccc(-c2ccc(C3C4C=CCCC4(C)C(=O)N3Cc3ccccc3)c(F)c2)cc1 (configuration not stated),6%,.,-5%,.,i,-8%,.,.,
O=C(CSc1n[nH]c(=O)[nH]c1=O)Nc1cccc(S(=O)(=O)N2CCOCC2)c1,-2%,-1%,-1%,1%[46 µM],5%,5%,.,.,
O=C(O)c1ccc(CSc2nnc(-c3cccc([S+](=O)([O-])NC4CCCC4)c3)n2-c2ccccc2)cc1,.,.,32%,.,.,.,.,.,
COc1ccc(C(=O)NNC(=O)c2ccc(S(=O)(=O)N3CC(C)OC(C)C3)cc2)cc1 (configuration not stated),3%,2%,18%,?,9%,-5%,.,.,
CN1CCc2ccc3c4c2[C@]1(C)Cc1cccc(c1-4)OCO3,15%,.,?,.,43%,-1%,.,.,
O=C(/C=C/c1ccco1)N1CCCC(c2ccccc2)C1 (configuration not stated),-4%,-9%,-15%,?,?,-18%,.,?,
CCn1ncc(Br)c1C(=O)Nc1ccc(OC(F)(F)F)cc1,.,-12%,-21%,.,.,-6%,.,.,
CC1CCN(S(=O)(=O)c2ccc3c(c2)CCN3C(=O)CCC(=O)O)CC1,5%,32%,-1%,-7%,-1%,1%,4%,.,RECQ1 ADP FP=-1%
O=c1ccn([C@@H]2O[C@H](COP(=O)(O)O)[C@@H](O)[C@H]2O)c(=O)[nH]1,1%,7%,-4%,.,9%,.,.,.,
CCc1cc2ccccc2nc1SCC(=O)Nc1cc(OC)c(OC)cc1C(=O)O,3%,-3%,2%,?,4%,4%,.,.,
SMILES,TDP1 block,KAT2A inh,APEX1 inh,Lamin A splicing,RECQ1 inh-1,BLM inh,RECQ1 conf,RECQ1 inh-2,others
O=C(O)/C(=C\c1ccccc1Cl)c1ccc(S(=O)(=O)N2CCCCC2)s1,-3%,-11%,24%,-24%,3%,-16%,126µM*,.,RECQ1 ADP FP=-9%
CCN(CC)c1ccc(/C=N/NC(=S)NCc2ccccc2)cc1,9%,3%,-1%,12%,7.1µM*,-8%,-7%[114 µM],.,RECQ1 ADP FP=7%[91.9 µM]
O=C(CSc1nnc(-c2cccc(S(=O)(=O)N3CCCC3)c2)n1-c1ccccc1)Nc1ccc(Cl)cc1,.,.,-3%,.,.,.,.,.,
O=C(O)CCC(NC(=O)C1CCCN1C(=O)OCc1ccccc1)C(=O)O (configuration not stated),6%,-1%,4%,.,-19%,3%,3%,.,RECQ1 ADP FP=?
COc1ccc(C)cc1NC(=O)COC(=O)Cc1ccc(-c2ccccc2)cc1,0%,-12%,1%,-3%,?,-12%,.,-7%,
C=CCSc1nc(=O)n2ccc(C)cc2n1,-2%,-20%,-5%,.,1.6µM*,-21%,5%[114 µM],-21%,RECQ1 ADP FP=-6%[91.9 µM]
Cc1cc(NC(=O)CSc2nnc(-c3ccc(S(=O)(=O)N4CCCC4)cc3)n2C)no1,1%,-1%,2%,2%,-7%,1%,-4%,.,RECQ1 ADP FP=3%
O=C(Cn1ncc(Cl)c(Cl)c1=O)N1CCN(Cc2ccccc2)CC1,4%,-6%,9%,?,32µM*,-18%,.,-14%,
COc1cc(/C=C/C(=O)Nc2nc3ccc(S(=O)(=O)N(C)C)cc3s2)cc(OC)c1OC,3%,-7%,-6%,-5%,6.3µM*,5µM*,.,2.2µM*,
CC[C@H](C)[C@H](NC(=O)CNC(=O)[C@H](C)NC(=O)[C@H](C)N)C(=O)NCC(=O)N[C@H](C(=O)N[C@@H](CC(C)C)C(=O)N[C@H](C(=O)N[C@H](C(=O)O)C(C)C)[C@@H](C)O)[C@@H](C)CC,4%,-15%,-2%,.,-8%,-3%,.,.,
